# Inconclusive results are not listed. A call without a number means that no potency is given here. Active and inactive are the calls of the source. Unless noted, the call rests on the fitted dose curve; in most records, active means well fitted curve in the direction sought with a large enough effect; inconclusive means small, poorly fitted or top-dose-only effect, or another doubt; inactive means no such curve, though single readings can be large; an effect the other way counts as inactive or inconclusive. Peptide text beside a SMILES is read from it.
# How the values were obtained:
# [1] = target: Pyruvate kinase PKM (Homo sapiens) (UniProt P14618); test: qHTS Assay for Activators of Human Muscle Pyruvate Kinase (AID 954; active means well fitted curve in the direction sought with a large enough effect, not every such curve was filed as active); conditions: purified human muscle pyruvate kinase, luciferase-coupled luminescence, 1 h; series mostly up to 57.5 µM
# Procedure, shortened: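 Compound pinned into substrate mix (0.5 mM PEP, 0.1 mM ADP), then 0.1 nM PKM2 added; 1 h, RT. Stop/detection luciferase reagent added, luminescence read. Normalized to no-inhibition and no-enzyme or reference-inhibitor controls.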
# [2] = MultiTox-Fluor Cytotoxicity Assay - LYMP1-002 - Live Cells (AID 955); conditions: LYMP1-002 lymphoblastoid live-cell protease fluorescence viability; series mostly up to 46.1 µM; further: potency means the concentration at half of the fitted maximal effect
# Procedure, shortened: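 Cells were seeded at 2500 per well and incubated 5 hr. Compounds were then added for 16 hr at 37 C, followed by MultiTox-Fluor reagent for 60 min at room temperature and fluorescence reading of viable-cell protease signal.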
# [3] = MultiTox-Fluor Cytotoxicity Assay - LYMP1-003 - Dead Cells (AID 961); conditions: LYMP1-003 lymphoblastoid cells, dead-cell protease fluorescence; series mostly up to 92.2 µM; further: nearly all actives have a fitted effect of over 70% in size; further: potency means the concentration at half of the fitted maximal effect
# Procedure, shortened: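 LYMP1-003 human lymphoblastoid cells (2500/well) exposed to compound 16 h at 37 C in complete medium; dead-cell protease read with bis-AAF-R110 fluorescence (Ex/Em 485/520) after 60 min at room temperature. Normalized to DMSO and 15 uM tetraoctylammonium bromide; AC50 from Hill fit.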
# [4] = MultiTox-Fluor Cytotoxicity Assay - LYMP1-003 - Live Cells (AID 962); conditions: LYMP1-003 lymphoblastoid cells, MultiTox-Fluor live-cell protease fluorescence; series mostly up to 92.2 µM; further: potency means the concentration at half of the fitted maximal effect
# Procedure, shortened: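 Acute cytotoxicity is scored as a drop in live-cell protease activity in human lymphoblastoid LYMP1-003 cells after 16 hr compound exposure at 37 C. AC50 values come from Hill-equation modelling of concentration-response data.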
# [5] = Cell Viability - LYMP1-003 - Assay at 24 hr (AID 963); conditions: LYMP1-003 lymphoblastoid cell viability; series mostly up to 92.2 µM; further: potency means the concentration at half of the fitted maximal effect
# Procedure, shortened: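 Cytotoxicity is scored as a concentration-dependent fall in ATP-linked luciferase signal in human lymphoblastoid LYMP1-003 cells treated 24 hr at 37 C in complete culture medium.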
# [6] = Cell Viability - LYMP1-003 - Assay at 40 hr (AID 964); conditions: LYMP1-003 lymphoblastoid viability; series mostly up to 92.2 µM; further: nearly all actives have a fitted effect of over 60% in size; further: potency means the concentration at half of the fitted maximal effect
# Procedure, shortened: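 Luminescent ATP signal (CellTiter-Glo) served as the viability read-out after 40 hr compound treatment of human lymphoblastoid LYMP1-003 cells at 37 C. Decreases in ATP were fitted with the Hill equation to give AC50.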
# [7] = Cell Viability - LYMP2-003 (AID 965); conditions: LYMP2-003 lymphoblastoid cell viability; series mostly up to 92.2 µM;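 further: cells exposed to compounds for 24 h before reading; nearly all actives have a fitted effect of over 50% in size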; further: potency means the concentration at half of the fitted maximal effect
# Procedure, shortened: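 Human lymphoblastoid LYMP2-003 cells, 2500/well, exposed to compounds for 24 h at 37 C in complete medium. Viability read as intracellular ATP by CellTiter-Glo luminescence; AC50 from Hill-equation fits of qHTS concentration-response data.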
# [8] = MultiTox-Fluor Cytotoxicity Assay - LYMP1-002 - Dead Cells (AID 960); conditions: LYMP1-002 lymphoblastoid cells, dead-cell protease fluorescence; series mostly up to 46.1 µM; further: nearly all actives have a fitted effect of over 60% in size
# Procedure, shortened: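 Cells were plated, rested 5 hr, then treated with compound dilution series for 16 hr at 37 C. After adding substrate reagent and 60 min at room temperature, dead-cell protease fluorescence gave concentration-response curves fitted by the Hill equation.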
# [9] = target: Pyruvate kinase (Leishmania mexicana) (UniProt Q27686); test: qHTS Validation Assay for Activators of Leishmania Mexicana Pyruvate Kinase (AID 959); conditions: purified L. mexicana pyruvate kinase, enzyme activity; series mostly up to 57.5 µM
# Excerpt: NIH Molecular Libraries Screening Centers Network [MLSCN]
# NIH Chemical Genomics Center [NCGC]
# PI names: Malcom Walkinshaw, Hugh Morgan and Linda Gilmore
# University of Edinburgh, Edinburgh, UK
# Species of Leishmania are responsible for a wide spectrum of diseases throughout the tropics and subtropics, ranging from self-healing ulcers to highly disfiguring lesions and serious, often lethal visceral diseases, such as kala-azar. In Leishmania spp. it has been shown that both sugar uptake and gluconeogenesis are necessary to synthesize sufficient hexose-phosphate required for the production of glycoconjugates and the intracellular polysaccharide mannan which are essential for both replication and virulence of the parasites. Therefore, most of the enzymes participating in glycolysis and gluconeogenesis are expected to be essential (Naderer et al., 2006). The assay described here targets pyruvate kinase from Leishmania mexicania (LmPYK) that was obtained as a highly purified preparation from the University of Edinburgh (E451W mutant was provided). A 1536 well assay protocol was set up and validated by screening the LOPAC library in triplicate as an eight point concentration-titration series using the qHTS platform developed at the NCGC.
# NCGC Assay Protocol Summary:
# Three uL of substrate mix (final concentrations, 50 mM imidazole pH 7.2, 50 mM KCl, 7 mM MgCl2, 0.5 mM PEP, 0.1 mM ADP, 0.01% Tween 20, 0.05% BSA) was dispensed into white solid medium binding Greiner 1536 well plates. 23 nL of compound were delivered by a pin tool and 1 uL of enzyme mix (final concentration, 0.2 nM LmPYK, 50 mM imidazole pH 7.2, 0.05% BSA) was added. Plates were covered with stainless steel gasket-lined lids and incubated at room temperature for 1 hour. Two uL of detection and kinase stop mix (PKLight, Lonza) was added, and luminescence read by a ViewLux (Perkin Elmer) at 2 second exposure/plate using 2x binning. Controls on each plate were as follows: column 1, sixteen-point titration (1:2 dilutions) in duplicate the LmPK activator LOPAC-C8145 beginning at 57 uM final concentration; column 2, sixteen-point titration (1:2 dilutions) in duplicate activator LOPAC-S4063 beginning at 57 uM final concentration; column 3, column 4 DMSO only. Data were normalized to the neutral control (column 3).
# [10] = target: Pyruvate kinase PKM (Homo sapiens) (UniProt P14618); test: qHTS Assay for Inhibitors of Human Muscle Pyruvate Kinase (AID 958); conditions: purified human PKM enzyme activity
# Procedure, shortened: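 Enzyme was run at intermediate activity so both inhibitors and activators could be detected. ATP formed from ADP and PEP by 0.1 nM human PKM2 during a 1 h room-temperature incubation was quantified by coupled luciferase luminescence.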
# Chain of Pyruvate kinase (Leishmania mexicana) (Q27686 2-499 E452W): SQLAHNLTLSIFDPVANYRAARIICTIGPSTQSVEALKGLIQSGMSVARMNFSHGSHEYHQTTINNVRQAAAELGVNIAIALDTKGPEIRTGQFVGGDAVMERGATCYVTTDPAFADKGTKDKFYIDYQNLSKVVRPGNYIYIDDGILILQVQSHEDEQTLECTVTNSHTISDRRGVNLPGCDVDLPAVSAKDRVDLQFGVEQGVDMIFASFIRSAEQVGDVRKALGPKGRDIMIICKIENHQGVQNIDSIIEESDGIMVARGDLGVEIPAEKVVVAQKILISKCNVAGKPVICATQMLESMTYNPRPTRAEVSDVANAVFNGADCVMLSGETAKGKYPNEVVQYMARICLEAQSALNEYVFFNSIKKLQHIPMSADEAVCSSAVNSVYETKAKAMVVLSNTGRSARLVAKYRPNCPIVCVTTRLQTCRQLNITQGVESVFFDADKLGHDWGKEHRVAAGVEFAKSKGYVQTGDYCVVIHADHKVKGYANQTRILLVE
# Chain of Pyruvate kinase PKM (Homo sapiens) (P14618 whole entry, looked up): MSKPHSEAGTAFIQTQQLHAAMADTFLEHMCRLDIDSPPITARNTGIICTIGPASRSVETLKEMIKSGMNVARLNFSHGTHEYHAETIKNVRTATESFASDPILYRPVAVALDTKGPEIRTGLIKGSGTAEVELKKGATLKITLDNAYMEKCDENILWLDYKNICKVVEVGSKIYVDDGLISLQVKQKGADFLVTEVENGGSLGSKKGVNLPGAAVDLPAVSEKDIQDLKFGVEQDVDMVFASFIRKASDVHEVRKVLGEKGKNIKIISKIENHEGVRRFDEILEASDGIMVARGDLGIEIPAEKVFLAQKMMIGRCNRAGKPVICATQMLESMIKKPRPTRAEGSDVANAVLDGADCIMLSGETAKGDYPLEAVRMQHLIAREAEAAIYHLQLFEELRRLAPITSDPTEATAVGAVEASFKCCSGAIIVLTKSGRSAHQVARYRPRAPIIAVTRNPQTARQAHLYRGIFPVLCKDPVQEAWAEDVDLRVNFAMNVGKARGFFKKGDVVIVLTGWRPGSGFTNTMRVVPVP
structure (smiles),measurement,setting,value
O=c1cc(N2CCOCC2)oc2c(-c3ccccc3)cccc12,outcome,[1],inactive
COC(=O)[C@H](Cc1ccccc1)NC(=O)[C@@H](N)CC(=O)O (H-Asp-Phe-OMe),Potency,[2],inactive
same,Potency,[3],inactive
same,Potency,[4],inactive
same,Potency,[5],inactive
same,Potency,[6],inactive
same,Potency,[7],inactive
O=C(O)c1cccnc1Nc1cccc(C(F)(F)F)c1,outcome,[1],inactive
O=C(CCc1ccc(O)cc1)c1c(O)cc(O)cc1O,outcome,[1],inactive
NC(=NCc1ccccc1)NC(=O)c1nc(Cl)c(N)nc1N,outcome,[1],inactive
Cc1cc(O)c2c(c1)C(=O)c1cc(O)cc(O)c1C2=O,outcome,[1],inactive
same,Potency,[2],inactive
same,outcome,[8],inactive
same,Potency,[3],inactive
same,Potency,[4],inactive
same,Potency,[5],inactive
same,Potency,[6],inactive
same,Potency,[7],inactive
O=c1c(O)c(-c2ccc(O)cc2O)oc2cc(O)cc(O)c12,outcome,[1],inactive
same,Potency,[9],20 µM (active)
COc1ccc2cc([C@H](C)C(=O)O)ccc2c1,outcome,[1],inactive
CCc1nc(N)nc(N)c1-c1ccc(Cl)cc1,Potency,[2],inactive
same,outcome,[8],inactive
same,Potency,[3],inactive
same,Potency,[4],inactive
same,Potency,[6],7.94 µM (active)
same,Potency,[7],inactive
NNc1nncc2ccccc12,outcome,[1],inactive
same,Potency,[10],7.94 µM (active)
same,Potency,[9],inactive
O=C1c2ccccc2-c2n[nH]c3cccc1c23,outcome,[1],inactive
CC(=O)N1CCN(c2ccc(OC[C@H]3CO[C@](Cn4ccnc4)(c4ccc(Cl)cc4Cl)O3)cc2)CC1,outcome,[1],inactive
c1ccc2[nH]c(-c3cscn3)nc2c1,Potency,[2],inactive
same,outcome,[8],inactive
same,Potency,[3],inactive
same,Potency,[4],inactive
same,Potency,[5],inactive
same,Potency,[6],inactive
same,Potency,[7],inactive
CC(=O)Nc1ccc(O)cc1,Potency,[2],inactive
same,outcome,[8],inactive
same,Potency,[3],inactive
same,Potency,[4],inactive
same,Potency,[5],inactive
same,Potency,[6],inactive
same,Potency,[7],inactive
Cc1cccc(C#Cc2ccccc2)n1,outcome,[1],inactive
same,Potency,[10],25.1 µM (active)
same,Potency,[9],inactive
Oc1ccc(-c2nc(-c3ccc(F)cc3)c(-c3ccncc3)[nH]2)cc1,outcome,[1],inactive
Cc1ccc(C)c(OCCCC(C)(C)C(=O)O)c1,Potency,[2],inactive
same,outcome,[8],inactive
same,Potency,[3],inactive
same,Potency,[4],inactive
same,Potency,[5],inactive
same,Potency,[6],inactive
same,Potency,[7],inactive
CS(=O)(=O)OCCCCOS(C)(=O)=O,Potency,[2],inactive
same,outcome,[8],inactive
same,Potency,[3],inactive
same,Potency,[4],inactive
same,Potency,[5],inactive
same,Potency,[6],inactive
same,Potency,[7],inactive
CCCCC(CC)COC(=O)C(C#N)=C(c1ccccc1)c1ccccc1 (configuration not stated),Potency,[2],inactive
same,Potency,[3],inactive
same,Potency,[4],inactive
same,Potency,[5],inactive
same,Potency,[6],inactive
same,Potency,[7],inactive
NCCCCNCCCN,outcome,[1],inactive
CC(C)c1ccc2c(c1)c(SC(C)(C)C)c(CC(C)(C)C(=O)O)n2Cc1ccc(Cl)cc1,outcome,[1],inactive
Nc1nc(OCc2ccccc2)c2[nH]cnc2n1,outcome,[1],inactive
CC1(C)NC(=O)N(c2ccc([N+](=O)[O-])c(C(F)(F)F)c2)C1=O,outcome,[1],inactive
CCCc1cc(=O)[nH]c(=S)[nH]1,Potency,[2],inactive
same,outcome,[8],inactive
same,Potency,[3],inactive
same,Potency,[4],inactive
same,Potency,[5],inactive
same,Potency,[6],inactive
same,Potency,[7],inactive
COc1c2occc2cc2ccc(=O)oc12,Potency,[2],inactive
same,outcome,[8],inactive
same,Potency,[3],inactive
same,Potency,[4],inactive
same,Potency,[5],inactive
same,Potency,[6],inactive
same,Potency,[7],inactive
O=C1NC(=O)C(c2ccccc2[N+](=O)[O-])=C1Nc1ccc(O)c(Cl)c1,outcome,[1],inactive
COc1ccccc1N1CCN(CCN(C(=O)C2CCCCC2)c2ccccn2)CC1,outcome,[1],inactive
O=c1ccc2ccc(O)c(O)c2o1,outcome,[1],inactive
same,Potency,[9],15.8 µM (active)
CN(C)c1ccc2nc3ccc(=[N+](C)C)cc-3sc2c1,Potency,[2],12.6 µM (active)
same,Potency,[3],39.8 µM (active)
same,Potency,[4],7.94 µM (active)
same,Potency,[5],7.94 µM (active)
same,Potency,[6],3.98 µM (active)
same,Potency,[7],3.98 µM (active)
O=Nc1c(-c2c(O)[nH]c3cc(Br)ccc23)[nH]c2ccccc12,outcome,[1],inactive
same,Potency,[10],15.8 µM (active)
same,Potency,[9],inactive
Cc1c(OCC(F)(F)F)ccnc1CS(=O)c1nc2ccccc2[nH]1 (configuration not stated),outcome,[1],inactive
Nc1ccc(S(N)(=O)=O)cc1,Potency,[2],inactive
same,outcome,[8],inactive
same,Potency,[3],inactive
same,Potency,[4],inactive
same,Potency,[5],inactive
same,Potency,[6],inactive
same,Potency,[7],inactive
NS(=O)(=O)c1cc(C(=O)O)c(NCc2ccco2)cc1Cl,Potency,[2],inactive
same,outcome,[8],inactive
same,Potency,[3],inactive
same,Potency,[4],inactive
same,Potency,[5],inactive
same,Potency,[6],inactive
same,Potency,[7],inactive
CNC[C@H](O)c1ccc(O)c(O)c1,outcome,[1],inactive
CCN(CC)C(=S)SSC(=S)N(CC)CC,outcome,[1],inactive
C[C@H](Cc1ccc(O)c(O)c1)[C@@H](C)Cc1ccc(O)c(O)c1,outcome,[1],inactive
CC1(C)C(=O)N(CCN2CCC(C(=O)c3ccc(F)cc3)CC2)c2ccccc21,outcome,[1],inactive
O=c1c(O)c(-c2cc(O)c(O)c(O)c2)oc2cc(O)cc(O)c12,outcome,[1],inactive
same,Potency,[9],2 µM (active)
